# Reference: PubChem BioAssay AID990 (National Center for Advancing Translational Sciences (NCATS), 2007)
# Active and inactive are the calls of the source.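 The calls were made as follows: active = compound that made reporter-free parental cells show up as glowing objects under laser imaging, so likely a fluorescent false positive; inactive = the rest.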
# Experiment: Parental Cell Counter Screen Assay for Epigenetic Modulators
# Details: parental c127i cells, compound fluorescence imaging, 30 h
# Text: NIH Molecular Libraries Screening Centers Network [MLSCN] NIH Chemical Genomics Center [NCGC] MLSCN Grant: 1 X01 MH079860-01 Assay Provider: Elisabeth D. Martinez, University of Texas SW Medical Center NCGC Assay Overview: This assay is a counter screen for the Locus Derepression (LDR) assay (PubChem AID 597). The LDR assay detects the derepression of a GFP reporter that is stably integrated in a region of the genome of murine c127i mammary cells that is presumably silenced. Compounds that cause derepression of the locus to express GFP are identified by enumerating GFP positive cells using a laser-scanning microplate cytometer. […] Compounds active in the parental c127i cells are likely fluorescent.
# NCGC Assay Protocol Summary: Two hundred and fifty cells in 5 uL per well were dispensed into black, clear-bottom 1536-well plates. Twenty-three nL compound was transferred to the assay plate and cells were incubated 30 hours at 37 C. Medium was removed, cells were washed two times with PBS, and fluorescent cells were enumerated as objects between the sizes of 20 to 120 um width and depth using a laser-scanning microplate imager (Acumen Explorer Ex3, TTP Labtech).
smiles,measurement,value
CN1CSC(=S)N(C)C1,outcome,inactive
